# Bioassay records (PubChem)
# Sampled rows, rich in hits. Any-hit rate of the full collection: about 2.4%.
# D2 ag-1: HTS Assay for Allosteric Agonists of the Human D2 Dopamine Receptor: Primary Screen for Agonists. D(2) dopamine receptor (Homo sapiens), P14416. HEK293 T-REx D2 cells, calcium flux agonist mode. activation, % at 2 µM. 340,000 tested, 0.53% active. AID 485358, 2010;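 active = activation over 3 SD above normal in the single-dose calcium agonist read, cut at about 30% in these data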; also: 0% is about no effect
#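 Agonism scored from kinetic calcium signal (1 read/sec, 180 s) following compound pin transfer, after a 10 s baseline. Cells: HEK293 Trex line expressing inducible D2 receptor coupled to calcium, dye-loaded after overnight culture at 30 C.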
# D2 ag-2: Beta-Arrestin HTS for Positive Allosteric Modulators of the Human D2 Dopamine Receptor: Agonists. D(2) dopamine receptor (Homo sapiens), P14416. DiscoveRx PathHunter D2 beta-arrestin, luminescence, 90 min; 100% = 57 uM dopamine signal. activation, % (test concentration not listed). 360,000 tested, 0.084% active; in the data active = activation above about 40%; inconclusive = between about 15% and that limit
#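 Agonist mode: compounds alone added to overnight-plated D2 PathHunter cells for 90 min at 37 C, with 57 uM final dopamine (EC100) defining full response. Beta-arrestin recruitment detected by chemiluminescent reagent, read after 1 h at ambient temperature.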
# D2 antag: HTS Assay for Allosteric Antagonists of the Human D2 Dopamine Receptor: Primary Screen for Antagonists; inhibition, % at 10 µM; HEK293 TREx D2 cells, calcium flux, dopamine EC80; AID 485344, 2010; D(2) dopamine receptor (Homo sapiens), P14416; 340,000 tested, 2% active; in the data active = inhibition above about 30%; inactive = below that, where a call was filed; also: 0% is about no effect
#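 Cells plated overnight at 30 C with tetracycline; no-wash calcium dye, 30–90 min RT; 10 s baseline; compound pinned; 180 s read; EC80 dopamine added; another 180 s read.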
# D2 PAM-1: HTS Assay for Positive Allosteric Modulators of the Human D2 Dopamine Receptor: Primary Screen for Potentiators. D(2) dopamine receptor (Homo sapiens), P14416. HEK293 T-REx D2, calcium flux, EC20 dopamine potentiation. potentiation, % at 10 µM. 340,000 tested, 0.34% active. AID 485347, 2010;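 active = potentiation over 3 SD above the plate norm, cut at about 30% in these data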; also: 0% is about no effect
#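 Cells plated with tetracycline inducer and held overnight at 30 C; calcium dye loaded 30–90 min at room temperature; baseline taken, compound added and read 180 s; EC20 dopamine then added and read 180 s.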
# D2 PAM-2: Beta-Arrestin HTS for Positive Allosteric Modulators of the Human D2 Dopamine Receptor: Potentiators. D(2) dopamine receptor (Homo sapiens), P14416. DiscoveRx D2 beta-arrestin cells, luminescence, 90 min; 100% = 57 uM dopamine signal. potentiation, % (test concentration not listed). 360,000 tested, 0.23% active. AID 624464, 2012; in the data active = potentiation above about 50%; inconclusive = mostly about 30% to 49%
#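 PathHunter D2 cells, attached overnight at 37 deg C, received compound in DMSO plus dopamine at EC20 (50 nM final) for 90 min at 37 deg C. Beta-arrestin recruitment was read as luminescence after 1 h with detection reagent at ambient temperature.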
# D3 ag: qHTS of D3 Dopamine Receptor Agonist: D3 Dopamine Receptor B-arrestin Agonist Confirmatory Assay; 2,300 tested, 4% active; Potency, µM (doses to about 76.9 µM), inactives show top-dose activation, hits mostly activators; shares compounds with D2 ag-1; DiscoveRx D3 beta-arrestin cells, luminescence, 90 min; AID 720506, 2013;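 also: potency is read from the fitted curve at half-maximal effect; 100% = dopamine control response; nearly all actives have a fitted effect of over 70% in size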
# Target sequence (P35462 whole entry, looked up): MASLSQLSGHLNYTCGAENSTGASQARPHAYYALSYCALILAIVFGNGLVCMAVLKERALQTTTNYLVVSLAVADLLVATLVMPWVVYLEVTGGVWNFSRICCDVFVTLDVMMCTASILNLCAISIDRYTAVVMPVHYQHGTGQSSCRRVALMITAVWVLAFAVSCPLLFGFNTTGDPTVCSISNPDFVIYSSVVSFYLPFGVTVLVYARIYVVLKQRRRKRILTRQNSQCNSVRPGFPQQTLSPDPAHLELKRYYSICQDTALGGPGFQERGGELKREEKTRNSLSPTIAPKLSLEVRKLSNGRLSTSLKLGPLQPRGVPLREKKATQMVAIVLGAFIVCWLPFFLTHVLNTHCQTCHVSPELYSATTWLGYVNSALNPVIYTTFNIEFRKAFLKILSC
# D2 ag-3: qHTS of D3 Dopamine Receptor Agonist: D2 Dopamine Receptor B-arrestin Agonist Counterscreen. shares compounds with D2 ag-1. DiscoveRx PathHunter D2 beta-arrestin, luminescence, 90 min; response scale: percent relative to full dopamine signal. Potency, µM (highest dose often 76.9 µM), for the others: at the highest dose activation, hits mostly activators. 2,300 tested, 5.9% active. AID 720507, 2013; also: potency is read from the fitted curve at half-maximal effect; % of control where 0% means no effect; nearly all actives have a fitted effect of over 70% in size
# * hit, by the source's call; u = inconclusive; x = no result shown; ! = not active in a repeat. Unless noted, calls follow the shape of the dose curve; as a rule, active = well fitted activation curve with a large enough effect; inconclusive = small, poorly fitted or top-dose-only effect; inactive = flat fitted curve, though single readings scatter.
SMILES,D2 ag-1,D2 ag-2,D2 antag,D2 PAM-1,D2 PAM-2,D3 ag,D2 ag-3
COC(=O)c1ccc(NC(=O)CN2CCN(c3ccccc3)CC2)cc1,71.3*,u,95.0*,-22.1,13.3,-3.1%,u
Brc1cccc(OCCN2CCOCC2)c1,0.7,-5.5,2.4,-10.6,-71.7,x,x
Nc1nc(NCc2ccco2)nc(NCCO)c1[N+](=O)[O-],1.3,-4.8,4.2,4.5,-15.0,x,x
CCNC(=S)NNC(=O)c1ccccc1OC(F)F,26.0,-0.5,32.7*,-22.1,-12.4,-22.7%,-4.4%
COc1cccc(NC(=O)CN(C)C(=O)Cc2ccc3c(c2)OCCO3)c1,-0.4,4.2,-3.8,-7.0,5.0,-1.4%,-3.2%
O=C(CSC1=NS(=O)(=O)c2ccccc2N1)NCCc1ccccc1,27.7,1.7,10.7,1.1,-7.0,5.6%,-0.4%
O=C(Nc1ccc(C(=O)NCCCN2CCCCC2)cc1)C1=CSCCO1,x,2.1,x,x,-10.4,x,x
Cc1cccc(N2C(=N)SCC2=O)c1C,0.9,-2.1,1.4,-2.6,-2.3,x,x
COc1ccccc1N1CCN(CCCCOc2cccc3ccccc23)CC1,34.5*,0.6,73.1*,-19.1,-41.7,-3.3%,16.7%
O=[N+]([O-])c1cccnc1N1CCN(Cc2ccc3c(c2)OCO3)CC1,89.2*,43.9*,92.3*,-25.2,10.3,-4.9%,u
NC(=O)c1ccc(NC(=O)CN2CCN(c3ccccc3)CC2)cc1,72.5*,14.6,62.9*,-22.1,-14.9,u,u
O=C(COc1coc(CN2CCN(c3ccccc3F)CC2)cc1=O)NC1CCCCC1,0.8,14.6,19.2,-8.0,2.5,12.0%,16.0%
Cc1ccc(-c2csc(NC(=O)C[n+]3cc(-c4ccccc4)n4c3CCC4)n2)cc1,77.1*,7.3,63.8*,-20.8,3.6,6.8%,17.9%
c1cnc(N2CCN(Cc3c[nH]c4ccccc34)CC2)nc1,86.2*,u,83.4*,-28.3,u,4.1%,u
COc1ccc(OCCC(=O)OCC(=O)NC(=O)NC(C)C)cc1,0.2,-1.1,13.0,-11.4,1.7,x,x
OC(c1cc(-c2ccc(C(F)(F)F)cc2)nc(C(F)(F)F)c1)C1CCCCN1 (configuration not stated),10.1,u,-5.8,-3.4,-42.9,u,u
CC1(C)CC(=O)c2sc(NC(=O)c3cccs3)nc2C1,52.1*,9.2,-6.9,-17.0,3.3,u,15.3%
Cc1nn2c(N3CCOCC3)cc(C(C)(C)C)nc2c1-c1ccc(Cl)cc1,-0.7,-2.0,-5.7,2.5,4.7,x,x
COc1cccc(CN2CCN(c3ncccn3)CC2)c1OC,81.3*,u,60.3*,-17.9,9.8,14.0%,u
O=C(c1ccc(F)c(S(=O)(=O)N2CCOCC2)c1)N(c1ccccc1)c1ccccn1,x,-1.5,x,x,-0.6,-7.3%,u
O=C(NCCOC(=O)c1ccc(C(=O)OCCNC(=O)c2cccnc2)s1)c1cccnc1,69.2*,-4.8,28.8,-28.2,-2.0,-7.6%,-3.7%
Cc1cccc(N2CCN(Cc3nc(CC4CC4)no3)CC2)n1,29.7,1.9,-33.5,-10.1,-3.6,-5.2%,-4.5%
Cc1cc(C(C)(C)C)cc(S(=O)(=O)NCCc2ccncc2)c1C,1.7,1.5,1.5,4.2,1.9,-2.1%,0.4%
O=S(=O)(c1ccccc1)n1cc(-c2ccccn2)c(N2CCOCC2)n1,0.1,-0.9,22.9,1.9,-0.8,x,x
OC(COc1ccc(Cl)c2ccccc12)CN1CCN(c2ccccn2)CC1 (configuration not stated),53.6*,4.7,35.5*,-21.4,-24.3,14.1µM*,u
SMILES,D2 ag-1,D2 ag-2,D2 antag,D2 PAM-1,D2 PAM-2,D3 ag,D2 ag-3
COc1ccc(CN2C3CCCC2CC(NC(=O)Nc2ccccc2C)C3)cc1 (configuration not stated),x,-1.4,x,x,-20.5,x,x
CC(=O)c1ccc(OCC(O)CN2CCN(Cc3ccccc3)CC2)cc1 (configuration not stated),8.8,-7.4,16.8,-3.1,-3.2,-21.2%,4.1%
CCCn1c(N2CCN(C(=O)Nc3ccc(Cl)cc3)CC2)nc2ccccc21,x,u,x,x,6.9,13.0%,u
O=C(O)CC(NC(=O)Cc1ccccc1)c1ccccc1 (configuration not stated),-0.2,-0.2,-11.4,9.7,-9.8,x,x
Cc1ccc(OCC(=O)Nc2nnc(SCc3cc(=O)n4cc(C)ccc4n3)s2)cc1,0.4,x,x,-6.3,x,x,x
COc1ccc(CN2CCN(c3ccccn3)CC2)c(OC)c1C,x,13.4,x,x,12.6,0.3%,u
CCOc1ccc(NC(=O)c2c[nH]n3c(=O)cc(C4CCN(C(=O)OC(C)(C)C)CC4)nc23)cc1,9.3,-2.6,-7.7,-7.2,-6.6,10.5%,-5.1%
Cc1nn(C)cc1CNC(=O)Nc1ccc(Cl)c(Cl)c1,-0.1,-5.1,9.2,4.9,-28.9,x,x
Cc1cccc(N2C(=O)C3C4C=CC(CC4)C3C2=O)c1 (configuration not stated),0.2,-7.4,3.6,20.7,15.6,x,x
O=C(O)CNC(=O)c1ccc(NC(=O)/C(=C/c2ccccc2)NC(=O)c2ccco2)cc1,1.1,-6.4,2.8,3.1,-10.7,x,x
CCOc1ccc(NCc2cc3c(C(C)(C)C)nn(-c4ccccc4)c3[nH]c2=O)cc1,0.3,-4.1,-7.1,1.7,-33.1,x,x
CN1C/C(=C\c2ccc(N3CCOCC3)cc2)C(=O)/C(=C/c2ccc(N3CCOCC3)cc2)C1,25.2,-3.8,0.1,5.8,-12.4,-0.4%,-5.2%
